Results from the supplement of paper PMC10849652.
Targets with a hit are over-represented here; the source holds about 8,800 in all. About 0.5% of all pairs of compound and target were hits.

Tests used:
Assay in all cases: log2 fold change, soluble protein after heating vs DMSO (PISA); higher = thermal stabilisation; K562 lysate, 10 uM; active = over 0.2 and 3.5 SD of the protein, either way, in both replicates (recomputed)
vemurafenib = compound: CCCS(=O)(=O)Nc1ccc(F)c(C(=O)c2c[nH]c3ncc(-c4ccc(Cl)cc4)cc23)c1F [vemurafenib]
Summary of the method: (§1)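 A 30 min treatment with 10 μM compound was applied to crude K562 extract at 1 mg/mL protein in PBS pH 7.4 with 1 mM MgCl2. Heating for 3 min spanned 48°C-58°C, after which aliquots were pooled, adjusted to 0.5% NP-40 at 4°C and spun at 21,000xg for 90 min. TMTpro 16plex LC-MS/MS of the supernatant, with channel sums equalised, gave values recorded as log-two fold change in thermal stability against solvent controls, from duplicates.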

[1] = compound: CCCS(=O)(=O)Nc1ccc(F)c(C(=O)c2c[nH]c3ncc(Cl)cc23)c1F
Summary of the method: as §1

barasertib = compound: CCN(CCCOc1ccc2c(Nc3cc(CC(=O)Nc4cccc(F)c4)[nH]n3)ncnc2c1)CCOP(=O)(O)O [barasertib]
Summary of the method: as §1

[2] = compound: CC[C@@H]1C(=O)N(C)c2cnc(Nc3ccc(C(=O)NC4CCN(C)CC4)cc3OC)nc2N1C1CCCC1
Summary of the method: as §1

volasertib = compound: CC[C@@H]1C(=O)N(C)c2cnc(Nc3ccc(C(=O)N[C@H]4CC[C@H](N5CCN(CC6CC6)CC5)CC4)cc3OC)nc2N1C(C)C [volasertib]
Summary of the method: as §1

[3] = compound: CCn1c(C(=O)N(C2CC2)C2CC2)cc2c3c(ncn3C)c(Nc3cc(C)n(C)n3)nc21
Summary of the method: as §1

[4] = compound: CCn1cc(-c2ccnc3[nH]c(-c4cccc(CN(C)C)c4)cc23)c(-c2ccc(NC(=O)N(C)C)cc2)n1
Summary of the method: as §1

[5] = compound: CN1CCC(CNc2ccc3ncc(-c4cccc(OC(F)(F)F)c4)n3n2)CC1
Summary of the method: as §1

saracatinib = compound: CN1CCN(CCOc2cc(OC3CCOCC3)c3c(Nc4c(Cl)ccc5c4OCO5)ncnc3c2)CC1 [saracatinib]
Summary of the method: as §1

sotrastaurin = compound: CN1CCN(c2nc(C3=C(c4c[nH]c5ccccc45)C(=O)NC3=O)c3ccccc3n2)CC1 [sotrastaurin]
Summary of the method: as §1

Measured: log2 fold change

CRABP2 (UniProt P29373)
Sequence of UniProt P29373 (P29373 whole entry, looked up): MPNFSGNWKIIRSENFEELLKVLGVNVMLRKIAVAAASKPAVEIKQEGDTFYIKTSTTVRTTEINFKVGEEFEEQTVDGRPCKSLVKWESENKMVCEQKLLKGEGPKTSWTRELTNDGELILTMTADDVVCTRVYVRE
inactive: vemurafenib 0.128 | [1] 0.007 | barasertib 0.528 | [2] -0.139 | volasertib 0.026 | [3] -0.005 | [4] 0.089 | [5] -0.003 | saracatinib 0.092 | sotrastaurin 0.001

CSDE1 isoform 4 (UniProt O75534)
inactive: vemurafenib -0.002 | [1] 0.004 | barasertib 0.01 | [2] -0.083 | volasertib -0.041 | [3] 0.028 | [4] 0.069 | [5] -0.066 | saracatinib 0.003 | sotrastaurin -0.018

CIAO2A (UniProt Q9H5X1)
Sequence of UniProt Q9H5X1 (Q9H5X1 whole entry, looked up): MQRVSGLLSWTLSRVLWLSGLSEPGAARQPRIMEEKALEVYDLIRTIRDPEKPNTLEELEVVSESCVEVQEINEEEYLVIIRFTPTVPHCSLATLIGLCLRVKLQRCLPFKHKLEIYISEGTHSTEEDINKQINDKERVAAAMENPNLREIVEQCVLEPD
inactive: vemurafenib -0.028 | [1] -0.032 | barasertib 0.094 | [2] -0.042 | volasertib -0.007 | [3] 0.026 | [4] 0.233 | [5] -0.203 | saracatinib 0.033 | sotrastaurin 0.034

CSNK1D (UniProt P48730)
Sequence of UniProt P48730 (P48730 whole entry, looked up): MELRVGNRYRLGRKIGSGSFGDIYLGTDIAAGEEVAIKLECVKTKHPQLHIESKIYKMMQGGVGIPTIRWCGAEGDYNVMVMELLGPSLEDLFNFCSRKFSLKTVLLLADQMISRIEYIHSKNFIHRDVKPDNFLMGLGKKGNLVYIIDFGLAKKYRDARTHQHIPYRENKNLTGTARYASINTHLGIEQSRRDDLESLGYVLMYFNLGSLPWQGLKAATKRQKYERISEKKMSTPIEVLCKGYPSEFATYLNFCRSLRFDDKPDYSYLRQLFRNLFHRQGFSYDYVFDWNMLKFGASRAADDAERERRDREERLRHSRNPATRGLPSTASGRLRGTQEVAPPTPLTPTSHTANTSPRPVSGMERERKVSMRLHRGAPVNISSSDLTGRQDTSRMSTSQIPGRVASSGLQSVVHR
inactive: vemurafenib -0.04 | [1] -0.044 | barasertib -0.092 | volasertib -0.191 | [3] 0.025 | [5] 0.255 | saracatinib -0.039 | sotrastaurin 0.058

DNAJC1 (UniProt Q96KC8)
inactive: vemurafenib -0.019 | [1] 0.006 | barasertib 0.053 | [2] 0.017 | volasertib -0.012 | [3] 0.067 | [4] 0.033 | saracatinib 0.029 | sotrastaurin -0.002
active: [5] -0.293

DNM2 (UniProt P50570)
Sequence of UniProt P50570 (P50570 whole entry, looked up): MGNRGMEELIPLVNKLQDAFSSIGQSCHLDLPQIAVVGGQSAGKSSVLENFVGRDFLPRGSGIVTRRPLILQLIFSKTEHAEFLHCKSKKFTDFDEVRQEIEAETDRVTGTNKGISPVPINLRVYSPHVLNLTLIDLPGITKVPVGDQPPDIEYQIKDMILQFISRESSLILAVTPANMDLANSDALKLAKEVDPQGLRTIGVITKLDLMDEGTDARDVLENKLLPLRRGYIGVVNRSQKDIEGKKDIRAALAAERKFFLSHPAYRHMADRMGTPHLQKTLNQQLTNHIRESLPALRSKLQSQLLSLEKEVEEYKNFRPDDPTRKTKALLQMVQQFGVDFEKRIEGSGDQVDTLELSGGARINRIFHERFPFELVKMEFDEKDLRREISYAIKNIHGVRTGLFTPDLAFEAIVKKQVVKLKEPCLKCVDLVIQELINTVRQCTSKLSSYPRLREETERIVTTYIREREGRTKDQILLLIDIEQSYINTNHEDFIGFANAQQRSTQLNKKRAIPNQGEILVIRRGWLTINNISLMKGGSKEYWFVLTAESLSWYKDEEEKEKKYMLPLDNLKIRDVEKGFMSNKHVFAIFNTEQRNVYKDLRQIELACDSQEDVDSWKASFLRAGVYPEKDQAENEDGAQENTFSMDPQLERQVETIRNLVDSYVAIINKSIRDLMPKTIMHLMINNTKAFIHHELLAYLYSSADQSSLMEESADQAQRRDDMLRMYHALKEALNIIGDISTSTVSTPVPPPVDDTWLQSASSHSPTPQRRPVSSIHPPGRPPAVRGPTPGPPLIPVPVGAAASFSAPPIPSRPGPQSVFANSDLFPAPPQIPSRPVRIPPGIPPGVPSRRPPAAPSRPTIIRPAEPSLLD
inactive: vemurafenib 0.002 | [1] 0.005 | barasertib 0.037 | [2] -0.024 | volasertib -0.043 | [3] 0.029 | [4] -0.012 | [5] 0.013 | saracatinib 0.016 | sotrastaurin 0.001

DGCR8 (UniProt Q8WYQ5)
Sequence of UniProt Q8WYQ5 (Q8WYQ5 whole entry, looked up): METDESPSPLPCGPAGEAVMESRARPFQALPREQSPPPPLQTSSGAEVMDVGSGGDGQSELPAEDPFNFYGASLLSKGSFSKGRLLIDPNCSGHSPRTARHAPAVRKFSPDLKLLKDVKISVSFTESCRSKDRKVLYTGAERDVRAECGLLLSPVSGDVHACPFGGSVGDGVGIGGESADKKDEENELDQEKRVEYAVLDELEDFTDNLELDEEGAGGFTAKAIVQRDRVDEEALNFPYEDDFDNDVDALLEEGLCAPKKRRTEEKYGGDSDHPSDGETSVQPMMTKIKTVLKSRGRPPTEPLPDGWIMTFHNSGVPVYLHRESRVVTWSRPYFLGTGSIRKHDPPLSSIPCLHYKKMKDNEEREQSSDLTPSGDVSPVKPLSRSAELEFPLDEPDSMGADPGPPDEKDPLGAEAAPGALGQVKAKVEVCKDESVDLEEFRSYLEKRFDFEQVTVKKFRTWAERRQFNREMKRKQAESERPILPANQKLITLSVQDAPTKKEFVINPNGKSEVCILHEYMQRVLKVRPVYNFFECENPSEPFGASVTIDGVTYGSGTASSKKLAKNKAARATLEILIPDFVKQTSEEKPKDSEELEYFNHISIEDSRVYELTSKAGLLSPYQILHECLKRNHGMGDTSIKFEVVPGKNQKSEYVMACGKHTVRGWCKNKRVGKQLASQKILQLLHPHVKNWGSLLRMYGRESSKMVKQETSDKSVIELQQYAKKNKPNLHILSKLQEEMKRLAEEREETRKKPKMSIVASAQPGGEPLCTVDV
inactive: vemurafenib -0.022 | [1] 0.031 | barasertib 0.062 | [2] -0.046 | volasertib -0.021 | [3] 0.015 | [4] -0.052 | [5] 0.066 | saracatinib 0.042 | sotrastaurin 0.04

CMBL (UniProt Q96DG6)
inactive: vemurafenib -0.053 | [1] -0.027 | barasertib -0.026 | [2] 0.081 | volasertib 0.183 | [3] 0.004 | [4] -0.174 | [5] 0.129 | saracatinib -0.016 | sotrastaurin -0.015

CUL1 (UniProt Q13616)
inactive: vemurafenib -0.008 | [1] 0.001 | barasertib -0.011 | [2] 0.034 | volasertib 0.029 | [3] 0.004 | [4] -0.013 | [5] 0.029 | saracatinib -0.023 | sotrastaurin -0.029

CSNK1G3 (UniProt Q9Y6M4)
inactive: vemurafenib -0.004 | [1] -0.053 | barasertib -0.028 | volasertib 0.002 | [3] 0.039 | [4] -0.095 | [5] 0.065 | saracatinib 0.043 | sotrastaurin 0.035

DPY19L3 (UniProt Q6ZPD9)
Sequence of UniProt Q6ZPD9 (Q6ZPD9 whole entry, looked up): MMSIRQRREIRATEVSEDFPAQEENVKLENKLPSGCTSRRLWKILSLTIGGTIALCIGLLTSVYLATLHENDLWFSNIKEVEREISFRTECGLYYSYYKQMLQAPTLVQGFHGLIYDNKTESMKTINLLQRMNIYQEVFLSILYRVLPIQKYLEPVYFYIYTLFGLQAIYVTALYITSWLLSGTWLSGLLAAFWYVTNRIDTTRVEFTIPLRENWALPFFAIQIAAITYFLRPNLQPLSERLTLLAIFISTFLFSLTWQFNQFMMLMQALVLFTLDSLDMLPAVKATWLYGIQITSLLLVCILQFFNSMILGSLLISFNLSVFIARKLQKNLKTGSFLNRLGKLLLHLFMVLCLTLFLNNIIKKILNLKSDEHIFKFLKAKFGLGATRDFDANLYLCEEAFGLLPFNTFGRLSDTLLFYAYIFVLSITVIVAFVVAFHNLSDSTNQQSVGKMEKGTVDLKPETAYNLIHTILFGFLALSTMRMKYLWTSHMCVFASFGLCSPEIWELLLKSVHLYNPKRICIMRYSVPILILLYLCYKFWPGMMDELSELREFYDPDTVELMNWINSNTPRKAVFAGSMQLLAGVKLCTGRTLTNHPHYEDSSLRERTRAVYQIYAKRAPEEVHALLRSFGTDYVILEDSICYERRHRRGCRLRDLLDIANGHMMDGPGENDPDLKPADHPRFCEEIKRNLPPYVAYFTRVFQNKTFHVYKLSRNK
inactive: vemurafenib 0.258 | [1] 0.05 | barasertib 0.071 | [2] 0.043 | volasertib -0.007 | sotrastaurin 0.051

CNOT2 (UniProt Q9NZN8)
inactive: vemurafenib 0.037 | [1] -0.026 | barasertib 0.065 | [2] 0.029 | volasertib -0.048 | [3] 0.039 | [4] 0.17 | [5] -0.059 | saracatinib -0.013 | sotrastaurin 0.002

CLPB isoform 2 (UniProt Q9H078)
Sequence of UniProt Q9H078 (Q9H078 whole entry, looked up): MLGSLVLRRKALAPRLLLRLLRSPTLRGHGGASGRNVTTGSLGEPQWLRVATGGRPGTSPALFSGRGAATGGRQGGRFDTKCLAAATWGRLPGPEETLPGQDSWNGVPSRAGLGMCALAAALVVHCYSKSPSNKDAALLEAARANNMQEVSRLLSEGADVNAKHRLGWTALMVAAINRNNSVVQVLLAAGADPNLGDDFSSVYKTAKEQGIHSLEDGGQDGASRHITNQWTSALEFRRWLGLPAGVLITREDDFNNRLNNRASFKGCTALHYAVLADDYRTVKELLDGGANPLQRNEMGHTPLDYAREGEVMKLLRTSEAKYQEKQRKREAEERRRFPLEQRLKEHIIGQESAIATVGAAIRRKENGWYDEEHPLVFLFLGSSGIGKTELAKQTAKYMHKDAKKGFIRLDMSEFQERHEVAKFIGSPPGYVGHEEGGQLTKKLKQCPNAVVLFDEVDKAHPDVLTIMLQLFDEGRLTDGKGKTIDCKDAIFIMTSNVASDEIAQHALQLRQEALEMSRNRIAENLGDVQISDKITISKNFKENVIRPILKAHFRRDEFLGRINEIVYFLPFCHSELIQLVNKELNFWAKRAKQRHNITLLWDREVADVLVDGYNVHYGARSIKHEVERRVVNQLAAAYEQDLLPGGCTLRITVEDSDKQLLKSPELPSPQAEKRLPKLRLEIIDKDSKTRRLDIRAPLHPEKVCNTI
inactive: vemurafenib 0.011 | [1] 0.023 | barasertib 0.026 | [2] 0.007 | volasertib -0.042 | [3] 0.044 | [4] 0.078 | [5] -0.045 | saracatinib 0.004 | sotrastaurin -0.012

CNIH4 (UniProt Q9P003)
Sequence of UniProt Q9P003 (Q9P003 whole entry, looked up): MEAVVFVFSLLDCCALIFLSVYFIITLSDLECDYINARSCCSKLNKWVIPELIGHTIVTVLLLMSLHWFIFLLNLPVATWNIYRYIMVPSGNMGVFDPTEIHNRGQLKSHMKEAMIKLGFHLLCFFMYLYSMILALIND
inactive: vemurafenib 0.217 | [1] 0.064 | barasertib 0.585 | [2] 0.051 | volasertib -0.077 | [3] -0.19 | saracatinib 0.021 | sotrastaurin 0.066

DNAH5 (UniProt Q8TE73)
inactive: vemurafenib 0.007 | [1] 0.074 | barasertib 0.006 | volasertib 0.02 | [3] -0.035 | [5] 0.122 | saracatinib 0.007
active: [4] -0.481

DFFB (UniProt O76075)
Sequence of UniProt O76075 (O76075 whole entry, looked up): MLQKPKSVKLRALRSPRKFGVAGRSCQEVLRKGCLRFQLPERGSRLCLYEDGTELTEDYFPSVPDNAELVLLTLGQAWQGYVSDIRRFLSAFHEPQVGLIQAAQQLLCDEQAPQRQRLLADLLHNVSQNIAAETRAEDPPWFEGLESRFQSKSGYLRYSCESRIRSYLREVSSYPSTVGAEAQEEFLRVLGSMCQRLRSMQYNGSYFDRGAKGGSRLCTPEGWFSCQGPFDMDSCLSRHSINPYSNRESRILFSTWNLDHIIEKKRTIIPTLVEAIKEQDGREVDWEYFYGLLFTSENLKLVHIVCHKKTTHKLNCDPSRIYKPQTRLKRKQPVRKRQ
inactive: vemurafenib 0.022 | [1] 0.044 | barasertib -0.064 | [2] 0.037 | volasertib -0.012 | [3] 0.1 | [4] -0.024 | [5] 0.061 | saracatinib 0.042 | sotrastaurin 0.06

DICER1 (UniProt Q9UPY3)
inactive: vemurafenib -0.002 | [1] 0.05 | barasertib 0.01 | [2] 0.003 | volasertib -0.068 | [3] 0.021 | [4] 0.275 | [5] 0.036 | saracatinib 0.005 | sotrastaurin -0.018

DHX32 (UniProt Q7L7V1)
inactive: vemurafenib 0.173 | [2] -0.026 | [3] -0.106 | [4] 0.137 | [5] 0.003 | sotrastaurin -0.011

CHFR (UniProt Q96EP1)
Sequence of UniProt Q96EP1 (Q96EP1 whole entry, looked up): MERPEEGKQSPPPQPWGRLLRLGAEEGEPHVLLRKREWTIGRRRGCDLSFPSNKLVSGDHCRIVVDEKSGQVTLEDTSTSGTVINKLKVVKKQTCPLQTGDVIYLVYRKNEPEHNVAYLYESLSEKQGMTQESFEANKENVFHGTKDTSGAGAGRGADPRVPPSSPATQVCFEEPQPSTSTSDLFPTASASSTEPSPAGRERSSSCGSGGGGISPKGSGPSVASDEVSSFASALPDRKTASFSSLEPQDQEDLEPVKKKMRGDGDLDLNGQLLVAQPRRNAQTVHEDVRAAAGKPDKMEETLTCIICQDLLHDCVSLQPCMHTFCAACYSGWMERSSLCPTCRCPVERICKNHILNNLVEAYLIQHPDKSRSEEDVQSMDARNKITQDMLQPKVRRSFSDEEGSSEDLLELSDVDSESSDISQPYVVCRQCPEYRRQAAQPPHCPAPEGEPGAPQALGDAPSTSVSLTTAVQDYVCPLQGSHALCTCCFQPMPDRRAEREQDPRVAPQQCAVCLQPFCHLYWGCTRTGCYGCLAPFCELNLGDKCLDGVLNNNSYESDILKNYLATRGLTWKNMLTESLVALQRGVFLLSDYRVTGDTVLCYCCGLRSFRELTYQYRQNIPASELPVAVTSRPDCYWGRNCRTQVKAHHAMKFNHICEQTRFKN
inactive: vemurafenib -0.252 | [1] 0.063 | [2] -0.013 | volasertib 0.043 | [3] 0.052 | saracatinib 0.052 | sotrastaurin 0.033

DBF4 (UniProt Q9UBU7)
inactive: vemurafenib 0.001 | barasertib 0.054 | [2] -0.015 | [3] 0.001 | [4] -0.003 | [5] -0.245 | saracatinib 0.001 | sotrastaurin -0.004

CSNK2A1, A0A2R8Y4D6
inactive: [1] 0.107 | volasertib -0.325
